The source of these data is ChEMBL document CHEMBL1961873, “Compounds: GSK PKIS; Assays: Nanosyn kinase panel” (2012).

Experiment [1] deals with T1, Aurora kinase A (Homo sapiens) (UniProt O14965).
T1 sequence (whole entry): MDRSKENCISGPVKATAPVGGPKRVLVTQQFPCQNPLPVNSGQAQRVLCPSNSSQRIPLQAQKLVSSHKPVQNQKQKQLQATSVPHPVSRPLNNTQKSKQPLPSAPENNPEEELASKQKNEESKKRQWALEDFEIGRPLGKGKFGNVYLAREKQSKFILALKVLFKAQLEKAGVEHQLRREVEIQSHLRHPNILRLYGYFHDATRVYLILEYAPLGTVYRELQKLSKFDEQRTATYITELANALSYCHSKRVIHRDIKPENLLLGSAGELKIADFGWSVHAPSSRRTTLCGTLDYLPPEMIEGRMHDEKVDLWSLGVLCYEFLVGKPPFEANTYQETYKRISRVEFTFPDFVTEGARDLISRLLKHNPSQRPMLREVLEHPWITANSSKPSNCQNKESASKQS
Conditions: at 1 µM.

Experiment [2] has as its target Aurora kinase B (Homo sapiens) (UniProt Q96GD4). Conditions: at 0.1 µM.
For experiment [3] the target is unchanged. Conditions: at 1 µM.
In experiment [4] the target is T2, Aurora kinase C (Homo sapiens) (UniProt Q9UQB9).
T2 sequence (whole entry): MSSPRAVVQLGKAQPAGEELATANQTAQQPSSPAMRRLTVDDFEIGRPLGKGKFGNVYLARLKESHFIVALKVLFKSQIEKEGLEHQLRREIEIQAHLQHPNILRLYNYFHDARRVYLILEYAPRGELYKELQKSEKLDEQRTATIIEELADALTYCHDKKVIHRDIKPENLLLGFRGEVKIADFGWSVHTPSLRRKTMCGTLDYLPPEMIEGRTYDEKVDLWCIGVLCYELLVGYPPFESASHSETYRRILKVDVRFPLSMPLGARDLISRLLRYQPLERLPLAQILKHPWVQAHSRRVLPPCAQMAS
Conditions: at 0.1 µM.

Experiment [5] concerns the target T2, Aurora kinase C (Homo sapiens). Conditions: at 1 µM.
Experiment [6] concerns the target Serine/threonine-protein kinase 10 (Homo sapiens) (UniProt O94804). Conditions: at 0.1 µM.
Experiment [7] shares this target. Conditions: at 1 µM.
The target in experiment [8] is T3, Mitogen-activated protein kinase kinase kinase kinase 2 (Homo sapiens) (UniProt Q12851).
T3 sequence (whole entry): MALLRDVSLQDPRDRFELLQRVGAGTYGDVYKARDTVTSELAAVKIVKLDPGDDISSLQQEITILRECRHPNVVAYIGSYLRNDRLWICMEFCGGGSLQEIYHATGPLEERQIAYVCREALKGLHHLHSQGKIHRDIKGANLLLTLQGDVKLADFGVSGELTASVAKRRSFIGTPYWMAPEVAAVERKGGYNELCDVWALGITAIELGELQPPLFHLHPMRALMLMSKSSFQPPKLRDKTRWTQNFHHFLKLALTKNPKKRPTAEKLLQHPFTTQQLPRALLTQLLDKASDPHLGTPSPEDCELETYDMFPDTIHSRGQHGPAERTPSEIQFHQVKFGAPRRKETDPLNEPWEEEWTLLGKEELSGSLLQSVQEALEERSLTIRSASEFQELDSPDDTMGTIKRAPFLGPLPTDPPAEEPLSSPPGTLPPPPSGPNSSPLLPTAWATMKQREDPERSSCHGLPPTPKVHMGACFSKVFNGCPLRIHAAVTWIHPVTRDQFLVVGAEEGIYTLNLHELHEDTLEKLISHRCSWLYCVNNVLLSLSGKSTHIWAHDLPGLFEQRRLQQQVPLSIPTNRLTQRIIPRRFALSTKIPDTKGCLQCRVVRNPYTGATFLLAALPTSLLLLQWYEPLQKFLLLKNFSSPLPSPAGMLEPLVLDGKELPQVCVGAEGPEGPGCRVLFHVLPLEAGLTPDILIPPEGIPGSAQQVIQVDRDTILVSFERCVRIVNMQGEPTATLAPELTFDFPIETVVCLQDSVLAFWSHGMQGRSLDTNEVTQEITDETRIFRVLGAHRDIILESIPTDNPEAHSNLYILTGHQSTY
Conditions: at 0.1 µM.

Experiment [9] concerns the target T3, Mitogen-activated protein kinase kinase kinase kinase 2 (Homo sapiens). Conditions: at 1 µM.
Experiment [10] addresses Mitogen-activated protein kinase kinase kinase kinase 4 (Homo sapiens) (UniProt O95819). Conditions: at 0.1 µM.
For experiment [11] the target is unchanged. Conditions: at 1 µM.
Experiment [12] has as its target Dual specificity mitogen-activated protein kinase kinase 1 (Homo sapiens) (UniProt Q02750). Conditions: at 0.1 µM.
For experiment [13] the target is unchanged. Conditions: at 1 µM.
Experiment [14] addresses Misshapen-like kinase 1 (Homo sapiens) (UniProt Q8N4C8). Conditions: at 0.1 µM.
The target is the same in experiment [15]. Conditions: at 1 µM.
For experiment [16], the target named is T4, Serine/threonine-protein kinase 4 (Homo sapiens) (UniProt Q13043).
T4 sequence (whole entry): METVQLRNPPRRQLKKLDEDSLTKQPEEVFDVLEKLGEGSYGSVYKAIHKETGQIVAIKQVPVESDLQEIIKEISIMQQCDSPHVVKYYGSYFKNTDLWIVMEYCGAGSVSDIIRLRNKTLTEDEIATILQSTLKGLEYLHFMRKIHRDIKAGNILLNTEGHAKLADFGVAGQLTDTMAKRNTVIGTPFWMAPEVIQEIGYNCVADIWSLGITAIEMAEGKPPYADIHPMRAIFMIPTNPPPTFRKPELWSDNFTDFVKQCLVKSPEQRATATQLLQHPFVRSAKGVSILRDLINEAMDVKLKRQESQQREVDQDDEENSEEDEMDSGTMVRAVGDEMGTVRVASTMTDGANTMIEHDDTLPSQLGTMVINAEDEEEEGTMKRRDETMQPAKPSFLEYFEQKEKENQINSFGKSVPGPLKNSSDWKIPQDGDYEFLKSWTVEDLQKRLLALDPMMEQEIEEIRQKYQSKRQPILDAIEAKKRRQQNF
Conditions: at 0.1 µM.

Experiment [17] deals with T4, Serine/threonine-protein kinase 4 (Homo sapiens). Conditions: at 1 µM.
In experiment [18] the target is T5, Serine/threonine-protein kinase 3 (Homo sapiens) (UniProt Q13188).
T5 sequence (whole entry): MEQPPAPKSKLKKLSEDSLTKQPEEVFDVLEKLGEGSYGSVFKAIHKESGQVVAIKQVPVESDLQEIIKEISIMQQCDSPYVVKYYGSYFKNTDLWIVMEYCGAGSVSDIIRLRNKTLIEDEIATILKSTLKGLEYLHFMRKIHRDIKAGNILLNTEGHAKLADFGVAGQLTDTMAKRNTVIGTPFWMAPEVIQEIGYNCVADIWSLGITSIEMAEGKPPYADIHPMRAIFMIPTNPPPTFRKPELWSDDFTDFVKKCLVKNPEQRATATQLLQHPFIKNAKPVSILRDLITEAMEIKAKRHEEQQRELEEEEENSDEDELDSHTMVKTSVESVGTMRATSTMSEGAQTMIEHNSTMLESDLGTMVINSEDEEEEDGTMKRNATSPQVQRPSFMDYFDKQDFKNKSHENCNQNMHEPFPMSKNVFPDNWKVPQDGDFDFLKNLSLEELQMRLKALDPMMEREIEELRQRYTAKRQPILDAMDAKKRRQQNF
Conditions: at 0.1 µM.

The target of experiment [19] is T5, Serine/threonine-protein kinase 3 (Homo sapiens). Conditions: at 1 µM.
The target of experiment [20] is Serine/threonine-protein kinase 26 (Homo sapiens) (UniProt Q9P289). Conditions: at 0.1 µM.

SMILES strings stand for the structures.

Chain of Mitogen-activated protein kinase kinase kinase kinase 4 (Homo sapiens) (O95819 2-1239 limits assumed): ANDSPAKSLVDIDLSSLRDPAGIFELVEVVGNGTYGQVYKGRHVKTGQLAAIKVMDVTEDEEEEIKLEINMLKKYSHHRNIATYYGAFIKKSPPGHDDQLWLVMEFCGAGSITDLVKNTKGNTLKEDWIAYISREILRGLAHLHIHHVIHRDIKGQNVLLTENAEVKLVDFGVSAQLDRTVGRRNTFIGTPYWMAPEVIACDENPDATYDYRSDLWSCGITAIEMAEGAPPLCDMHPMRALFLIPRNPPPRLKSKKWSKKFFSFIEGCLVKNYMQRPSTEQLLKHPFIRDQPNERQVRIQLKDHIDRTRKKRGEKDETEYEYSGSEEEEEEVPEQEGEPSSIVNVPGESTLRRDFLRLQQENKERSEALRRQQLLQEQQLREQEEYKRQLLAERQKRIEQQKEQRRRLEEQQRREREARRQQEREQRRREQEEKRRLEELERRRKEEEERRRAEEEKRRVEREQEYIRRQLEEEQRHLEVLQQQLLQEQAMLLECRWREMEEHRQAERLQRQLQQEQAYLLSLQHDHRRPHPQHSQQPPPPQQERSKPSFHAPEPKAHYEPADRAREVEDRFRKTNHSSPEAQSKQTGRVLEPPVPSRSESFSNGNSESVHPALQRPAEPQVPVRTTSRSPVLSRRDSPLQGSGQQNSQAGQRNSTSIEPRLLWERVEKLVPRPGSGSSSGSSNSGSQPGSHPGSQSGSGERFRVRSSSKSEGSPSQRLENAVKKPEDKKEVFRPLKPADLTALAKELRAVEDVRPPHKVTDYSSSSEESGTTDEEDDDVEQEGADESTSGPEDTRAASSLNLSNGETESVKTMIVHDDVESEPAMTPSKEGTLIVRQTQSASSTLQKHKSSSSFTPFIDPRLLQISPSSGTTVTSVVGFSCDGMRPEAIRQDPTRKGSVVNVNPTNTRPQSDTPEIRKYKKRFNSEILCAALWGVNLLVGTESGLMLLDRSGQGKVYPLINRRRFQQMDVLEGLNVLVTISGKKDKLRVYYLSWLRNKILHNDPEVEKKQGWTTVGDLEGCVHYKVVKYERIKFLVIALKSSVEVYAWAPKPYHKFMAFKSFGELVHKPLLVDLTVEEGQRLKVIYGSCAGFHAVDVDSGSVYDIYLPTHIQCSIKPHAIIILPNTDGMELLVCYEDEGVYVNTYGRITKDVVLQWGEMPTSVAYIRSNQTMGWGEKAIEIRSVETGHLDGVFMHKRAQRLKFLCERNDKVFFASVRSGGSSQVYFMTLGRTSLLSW
Chain of Serine/threonine-protein kinase 26 (Homo sapiens) (Q9P289 2-416 limits assumed): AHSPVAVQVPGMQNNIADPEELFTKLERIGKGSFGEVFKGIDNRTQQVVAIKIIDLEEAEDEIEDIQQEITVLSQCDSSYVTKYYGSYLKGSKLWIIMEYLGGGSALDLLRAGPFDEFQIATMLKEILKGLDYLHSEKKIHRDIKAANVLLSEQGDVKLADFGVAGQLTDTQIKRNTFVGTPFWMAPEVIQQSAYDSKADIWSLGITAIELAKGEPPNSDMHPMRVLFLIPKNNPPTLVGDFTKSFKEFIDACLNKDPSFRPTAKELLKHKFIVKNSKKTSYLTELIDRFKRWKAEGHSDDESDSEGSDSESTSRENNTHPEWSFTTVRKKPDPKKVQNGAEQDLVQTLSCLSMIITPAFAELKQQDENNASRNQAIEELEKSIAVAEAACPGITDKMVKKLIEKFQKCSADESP
Chain of Misshapen-like kinase 1 (Homo sapiens) (Q8N4C8 whole entry, looked up): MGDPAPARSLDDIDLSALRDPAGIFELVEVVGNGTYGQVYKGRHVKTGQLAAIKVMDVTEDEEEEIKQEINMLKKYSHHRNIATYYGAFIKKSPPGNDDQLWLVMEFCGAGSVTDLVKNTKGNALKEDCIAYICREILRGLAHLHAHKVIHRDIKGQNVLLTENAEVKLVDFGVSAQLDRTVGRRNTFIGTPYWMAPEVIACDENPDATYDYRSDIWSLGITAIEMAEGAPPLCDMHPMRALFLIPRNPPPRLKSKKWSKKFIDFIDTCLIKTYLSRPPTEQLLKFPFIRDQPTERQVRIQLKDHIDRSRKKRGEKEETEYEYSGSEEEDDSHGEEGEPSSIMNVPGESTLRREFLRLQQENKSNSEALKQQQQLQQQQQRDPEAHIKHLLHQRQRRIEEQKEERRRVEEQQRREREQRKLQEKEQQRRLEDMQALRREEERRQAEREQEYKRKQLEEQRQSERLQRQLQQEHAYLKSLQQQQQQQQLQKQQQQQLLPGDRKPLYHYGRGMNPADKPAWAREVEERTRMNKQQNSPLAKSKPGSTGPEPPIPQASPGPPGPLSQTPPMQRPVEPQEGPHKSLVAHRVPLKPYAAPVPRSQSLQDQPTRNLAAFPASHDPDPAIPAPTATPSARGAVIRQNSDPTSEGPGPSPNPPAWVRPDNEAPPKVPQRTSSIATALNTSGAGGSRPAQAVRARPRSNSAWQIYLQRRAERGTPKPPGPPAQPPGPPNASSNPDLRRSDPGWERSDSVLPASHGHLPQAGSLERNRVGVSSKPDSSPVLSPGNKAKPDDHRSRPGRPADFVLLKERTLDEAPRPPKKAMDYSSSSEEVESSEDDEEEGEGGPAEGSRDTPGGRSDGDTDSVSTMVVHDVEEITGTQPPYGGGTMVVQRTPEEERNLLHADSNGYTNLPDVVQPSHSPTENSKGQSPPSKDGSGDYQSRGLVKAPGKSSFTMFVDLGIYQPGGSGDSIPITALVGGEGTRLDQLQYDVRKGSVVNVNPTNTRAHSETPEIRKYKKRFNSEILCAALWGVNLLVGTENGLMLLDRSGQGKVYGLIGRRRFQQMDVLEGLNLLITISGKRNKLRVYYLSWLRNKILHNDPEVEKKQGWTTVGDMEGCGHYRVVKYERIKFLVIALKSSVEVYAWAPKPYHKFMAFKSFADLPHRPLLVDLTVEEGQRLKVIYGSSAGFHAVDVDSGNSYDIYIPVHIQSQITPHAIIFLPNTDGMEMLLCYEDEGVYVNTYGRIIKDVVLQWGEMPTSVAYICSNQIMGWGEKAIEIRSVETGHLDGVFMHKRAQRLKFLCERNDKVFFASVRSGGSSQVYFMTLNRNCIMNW
Chain of Aurora kinase B (Homo sapiens) (Q96GD4 whole entry): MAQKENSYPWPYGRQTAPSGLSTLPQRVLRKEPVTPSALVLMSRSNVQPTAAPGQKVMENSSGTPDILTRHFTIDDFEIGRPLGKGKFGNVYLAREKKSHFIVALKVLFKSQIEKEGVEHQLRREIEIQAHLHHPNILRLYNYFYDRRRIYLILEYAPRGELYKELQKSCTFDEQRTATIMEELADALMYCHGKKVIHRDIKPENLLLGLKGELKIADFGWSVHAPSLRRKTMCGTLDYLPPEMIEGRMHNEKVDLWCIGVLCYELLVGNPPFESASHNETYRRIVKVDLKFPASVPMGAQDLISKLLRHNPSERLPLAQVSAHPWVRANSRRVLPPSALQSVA
Chain of Dual specificity mitogen-activated protein kinase kinase 1 (Homo sapiens) (Q02750 whole entry): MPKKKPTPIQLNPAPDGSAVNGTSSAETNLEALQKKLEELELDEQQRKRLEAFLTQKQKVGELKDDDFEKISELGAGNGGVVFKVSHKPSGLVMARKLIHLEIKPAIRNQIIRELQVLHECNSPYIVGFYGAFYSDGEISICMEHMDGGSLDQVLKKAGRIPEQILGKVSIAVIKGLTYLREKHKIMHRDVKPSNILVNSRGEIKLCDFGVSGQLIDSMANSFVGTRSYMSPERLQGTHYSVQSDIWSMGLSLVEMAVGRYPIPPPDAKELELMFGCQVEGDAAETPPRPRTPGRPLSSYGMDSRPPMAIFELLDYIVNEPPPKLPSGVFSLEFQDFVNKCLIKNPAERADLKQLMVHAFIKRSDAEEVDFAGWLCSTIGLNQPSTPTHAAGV
Chain of Serine/threonine-protein kinase 10 (Homo sapiens) (O94804 whole entry, looked up): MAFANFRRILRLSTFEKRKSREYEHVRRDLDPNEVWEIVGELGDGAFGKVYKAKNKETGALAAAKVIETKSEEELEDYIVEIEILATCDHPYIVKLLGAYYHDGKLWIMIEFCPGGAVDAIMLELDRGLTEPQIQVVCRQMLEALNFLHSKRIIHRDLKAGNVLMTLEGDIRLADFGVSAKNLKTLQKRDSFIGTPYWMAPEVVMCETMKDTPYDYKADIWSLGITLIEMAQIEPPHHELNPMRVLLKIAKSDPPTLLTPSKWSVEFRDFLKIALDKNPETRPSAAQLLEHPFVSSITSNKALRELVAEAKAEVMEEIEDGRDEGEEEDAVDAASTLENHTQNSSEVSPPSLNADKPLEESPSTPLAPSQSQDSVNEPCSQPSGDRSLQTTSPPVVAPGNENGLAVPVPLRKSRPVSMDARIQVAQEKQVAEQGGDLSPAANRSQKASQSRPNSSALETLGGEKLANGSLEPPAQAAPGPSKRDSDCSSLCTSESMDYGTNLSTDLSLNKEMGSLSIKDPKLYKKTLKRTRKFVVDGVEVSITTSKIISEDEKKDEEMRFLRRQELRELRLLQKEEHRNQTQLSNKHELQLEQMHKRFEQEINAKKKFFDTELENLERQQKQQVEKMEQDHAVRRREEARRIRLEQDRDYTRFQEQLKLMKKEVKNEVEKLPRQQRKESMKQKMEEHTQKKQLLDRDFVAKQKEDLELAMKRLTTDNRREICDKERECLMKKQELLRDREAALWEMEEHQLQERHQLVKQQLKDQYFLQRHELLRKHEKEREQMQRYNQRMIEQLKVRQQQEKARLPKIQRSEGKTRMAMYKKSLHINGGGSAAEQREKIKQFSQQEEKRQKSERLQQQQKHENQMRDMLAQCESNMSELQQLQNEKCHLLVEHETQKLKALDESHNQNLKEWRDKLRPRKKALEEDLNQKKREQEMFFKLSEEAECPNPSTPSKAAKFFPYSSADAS

For `Cc1cc(O)cc(C)c1/C=C/c1cncc(C(=O)N(C)C)c1`, the inhibition worked out at 13.3% in experiment [1]; 7.28% in [2]; 14.7% in [3]; 3.08% in [4]; 2.63% in [5]; 3.87% in experiment [6]. In addition, the inhibition stood at 7.88% in experiment [7]; 2.39% in experiment [8]; 6.67% in experiment [9]; 6.12% in experiment [10]; 12.6% in experiment [11]; 2.74% in experiment [12]. Further, the inhibition came to 2.6% in [13]; 6.61% in experiment [14]; 11.7% in experiment [15]; 3.39% in [16]; 3.11% in experiment [17]; 3.57% in experiment [18]. The inhibition in experiment [19] is 2.26%; in experiment [20], 0.08%.
`COc1cc2ncn(-c3cc(OCc4ccccc4S(C)(=O)=O)c(C#N)s3)c2cc1OC`: the inhibition in experiment [1] came to 77.2%; in experiment [2] it was 28.2%; in [3], 73.6%; in [4] it was 17.7%; in [5], 93.8%; in experiment [6] it was 35.5%. For the same compound, the inhibition in experiment [7] was 71.7%; in experiment [8] it was 8.65%; in experiment [9], 41.3%; in experiment [10] it was 57.5%; in [11], 90.5%; in experiment [12], 3.78%. Moreover, the inhibition in experiment [13] came out at 7.23%; in experiment [14], 43.7%; in experiment [15] it was 83.5%; in experiment [16], 22.3%; in [17], 66.4%; in experiment [18], 17.3%. Further, the inhibition in [19] is 51.5%; in experiment [20] it was -1.33%.
In the case of `CCn1c(-c2nonc2N)nc2ccc(F)cc21`, the inhibition was 4.08% in experiment [1]; 1.24% in [2]; 7.81% in experiment [3]; 1.48% in [4]; -2.72% in [5]; 9.56% in experiment [6]. The inhibition in [7] stood at 13.5%; in experiment [8], 1.16%; in experiment [9], 2.01%; in [10], 4.2%; in experiment [11] it was 9.77%; in experiment [12], 9.94%. Moreover, the inhibition was found to be 7.03% in experiment [13]; 6.88% in experiment [14]; 9.59% in experiment [15]; 5.88% in experiment [16]; 5.97% in experiment [17]; 6.38% in [18]. Moreover, the inhibition was 6.55% in experiment [19] and -1.73% in [20].
Regarding `CS(=O)(=O)CCNCc1nc(-c2ccc3ncnc(Nc4ccc(OCc5cccc(C(F)(F)F)c5)cc4)c3c2)cs1`, the inhibition in [1] was 2.26%; in [2] it was 4.85%; in [3] it was 6.3%; in experiment [4], 5.42%; in experiment [5], 5.59%; in experiment [6], 6.68%. Besides, the inhibition in experiment [7] is 10%; in experiment [8], -0.19%; in experiment [9], 3.96%; in [10], 1.73%; in [11], 3.34%; in experiment [12], 1.13%. For the same compound, the inhibition in [13] was 0.13%; in [14], 2.9%; in experiment [15], 4.39%; in [16], 3.31%; in experiment [17] it was 6.13%; in experiment [18] it was 4.17%. Besides, the inhibition in experiment [19] is 6.28%; in experiment [20] it was -0.02%.
As for `O=S(=O)(CCOCc1ccc(-c2ccc3ncnc(Nc4ccc(OCc5cccc(F)c5)c(Cl)c4)c3c2)o1)c1ccccc1`, the inhibition was 2.01% in [1]; 2.69% in experiment [2]; 7.69% in experiment [3]; -0.03% in experiment [4]; 5.99% in experiment [5]; 2.38% in experiment [6]. Besides, the inhibition was 5.21% in experiment [7]; 0.66% in experiment [8]; 3.12% in experiment [9]; 6.19% in [10]; 7% in [11]; 2.11% in [12]. Also, the inhibition in [13] worked out at 3.33%; in experiment [14], 3.54%; in experiment [15] it was 5.66%; in experiment [16] it was 4.3%; in experiment [17] it was 7.99%; in experiment [18], 0.99%. Besides, the inhibition was 5.7% in experiment [19] and -0.04% in experiment [20].
In the case of `O=C1Nc2ccccc2/C1=C/Nc1ccc2[nH]c(=O)[nH]c2c1`, the inhibition in [1] was found to be 52%; in experiment [2], 10.8%; in [3], 44.7%; in experiment [4], 9.06%; in [5], 81.9%; in experiment [6] it was 8.73%. Also, the inhibition came to 17% in experiment [7]; 1.3% in experiment [8]; 15.2% in [9]; 25.3% in [10]; 75.4% in [11]; 8.19% in [12]. The inhibition in [13] was found to be 6.88%; in [14], 17.4%; in [15], 64.3%; in experiment [16], 18.1%; in [17] it was 67.2%; in experiment [18], 15.5%. In addition, the inhibition in [19] is 59.4%; in [20], -1.35%.
